# Assay results from article PMC7862700, “An all-to-all approach to the identification of sequence-specific readers for epigenetic DNA modifications on cytosine”.
# Tests used:
# Assay in all cases: DAPPL (digital affinity profiling via proximity ligation, sequencing); 10 mM Tris-HCl pH 7.5, 50 mM NaCl, 1 mM DTT, 4% glycerol, room temperature, 30 min; GST-TFs on glutathione beads, 16-mer random dsDNA library, 0.1% formaldehyde crosslink after washing; high values mean tight binding
# Conditions in all cases: protein: recombinant; tags: N-terminal GST; dsDNA, one strand shown
# ERF = target: T1, ERF (Homo sapiens, UniProt P50548 1-548)
# T1 sequence: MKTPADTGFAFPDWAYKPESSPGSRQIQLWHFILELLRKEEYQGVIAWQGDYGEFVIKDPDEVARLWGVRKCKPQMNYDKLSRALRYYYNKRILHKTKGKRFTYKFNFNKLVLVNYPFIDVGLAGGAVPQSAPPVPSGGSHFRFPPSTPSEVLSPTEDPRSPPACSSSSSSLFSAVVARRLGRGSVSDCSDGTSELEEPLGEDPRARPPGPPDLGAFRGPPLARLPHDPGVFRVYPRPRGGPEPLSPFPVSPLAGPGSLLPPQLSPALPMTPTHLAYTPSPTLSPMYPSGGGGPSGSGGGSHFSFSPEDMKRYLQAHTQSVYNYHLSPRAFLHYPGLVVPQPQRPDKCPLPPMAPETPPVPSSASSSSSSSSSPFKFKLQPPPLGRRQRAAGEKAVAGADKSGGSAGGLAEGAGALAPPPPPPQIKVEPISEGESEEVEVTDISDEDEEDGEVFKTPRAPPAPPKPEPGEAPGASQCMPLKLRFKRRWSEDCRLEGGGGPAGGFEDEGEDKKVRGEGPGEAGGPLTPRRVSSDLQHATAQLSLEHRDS
# How it was run: (§1)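 After expression in yeast as GST fusions, human transcription factors were bound to glutathione beads, DNA-barcoded and mixed with a tag-only sample. The pools were incubated with 200 nmole of a 16-mer random double-stranded DNA library in Tris/NaCl/DTT/glycerol buffer (30 min, room temperature), washed and crosslinked with 0.1% formaldehyde. Proximity ligation with BsaI/T4 ligase ran for 1 h at 37 °C, before PCR amplification and sequencing on an Illumina NextSeq500. Binding signal is a hexamer's read frequency for a factor divided by its frequency for the tag-only sample.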
# ETV3L = target: T2, ETV3L (Homo sapiens, UniProt Q6ZN32 1-361)
# T2 sequence: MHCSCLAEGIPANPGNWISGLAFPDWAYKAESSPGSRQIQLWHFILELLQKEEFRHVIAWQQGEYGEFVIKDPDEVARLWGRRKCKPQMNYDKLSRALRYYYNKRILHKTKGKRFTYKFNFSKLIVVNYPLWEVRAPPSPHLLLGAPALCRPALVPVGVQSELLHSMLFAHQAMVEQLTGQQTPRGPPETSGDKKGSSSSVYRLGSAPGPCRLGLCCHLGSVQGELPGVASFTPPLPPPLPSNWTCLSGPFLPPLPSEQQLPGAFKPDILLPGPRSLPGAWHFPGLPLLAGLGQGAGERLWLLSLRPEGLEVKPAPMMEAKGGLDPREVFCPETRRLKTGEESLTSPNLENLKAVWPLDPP
# How it was run: as §1
# ETS2 = target: T3, ETS2 (Homo sapiens, UniProt P15036 1-469)
# T3 sequence: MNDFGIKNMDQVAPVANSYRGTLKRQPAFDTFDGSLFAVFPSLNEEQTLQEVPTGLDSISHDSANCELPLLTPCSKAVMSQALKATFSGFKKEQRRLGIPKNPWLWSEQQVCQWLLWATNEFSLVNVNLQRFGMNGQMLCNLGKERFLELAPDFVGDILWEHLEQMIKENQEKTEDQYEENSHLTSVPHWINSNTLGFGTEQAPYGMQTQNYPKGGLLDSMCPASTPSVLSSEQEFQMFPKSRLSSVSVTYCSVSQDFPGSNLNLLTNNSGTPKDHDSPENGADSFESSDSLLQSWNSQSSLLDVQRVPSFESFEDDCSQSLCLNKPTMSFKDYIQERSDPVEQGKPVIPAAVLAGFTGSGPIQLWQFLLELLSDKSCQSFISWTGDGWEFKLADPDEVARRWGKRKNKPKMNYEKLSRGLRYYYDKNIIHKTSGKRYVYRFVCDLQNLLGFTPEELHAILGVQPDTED
# How it was run: as §1
# SPDEF = target: T4, SPDEF (Homo sapiens, UniProt O95238 1-335)
# T4 sequence: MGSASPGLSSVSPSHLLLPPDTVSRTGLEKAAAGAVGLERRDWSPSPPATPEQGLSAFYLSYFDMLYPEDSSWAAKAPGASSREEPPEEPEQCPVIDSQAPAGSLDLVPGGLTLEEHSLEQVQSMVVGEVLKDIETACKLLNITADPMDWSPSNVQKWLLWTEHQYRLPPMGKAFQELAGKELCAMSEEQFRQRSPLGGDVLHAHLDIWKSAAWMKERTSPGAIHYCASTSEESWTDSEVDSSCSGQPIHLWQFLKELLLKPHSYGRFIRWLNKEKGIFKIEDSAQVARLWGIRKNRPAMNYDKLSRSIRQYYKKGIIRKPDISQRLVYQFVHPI
# How it was run: as §1
# ETV6 = ETV6 (Homo sapiens, UniProt P41212 1-452)
# Chain of ETV6 (P41212 whole entry): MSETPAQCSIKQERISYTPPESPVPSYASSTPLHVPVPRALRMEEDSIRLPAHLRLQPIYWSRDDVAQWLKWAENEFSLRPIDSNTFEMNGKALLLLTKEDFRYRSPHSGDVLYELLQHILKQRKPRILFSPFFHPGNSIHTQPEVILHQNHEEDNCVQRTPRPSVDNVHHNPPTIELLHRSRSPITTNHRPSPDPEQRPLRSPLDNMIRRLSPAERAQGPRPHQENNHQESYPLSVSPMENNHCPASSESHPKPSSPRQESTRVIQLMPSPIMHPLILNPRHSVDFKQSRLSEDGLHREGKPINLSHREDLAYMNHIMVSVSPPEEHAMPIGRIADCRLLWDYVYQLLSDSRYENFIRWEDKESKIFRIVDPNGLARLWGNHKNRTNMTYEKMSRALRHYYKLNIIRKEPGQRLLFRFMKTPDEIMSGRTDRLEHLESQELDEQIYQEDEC
# How it was run: as §1
# ETV7 = target: T5, ETV7 (Homo sapiens, UniProt Q9Y603 1-341)
# T5 sequence: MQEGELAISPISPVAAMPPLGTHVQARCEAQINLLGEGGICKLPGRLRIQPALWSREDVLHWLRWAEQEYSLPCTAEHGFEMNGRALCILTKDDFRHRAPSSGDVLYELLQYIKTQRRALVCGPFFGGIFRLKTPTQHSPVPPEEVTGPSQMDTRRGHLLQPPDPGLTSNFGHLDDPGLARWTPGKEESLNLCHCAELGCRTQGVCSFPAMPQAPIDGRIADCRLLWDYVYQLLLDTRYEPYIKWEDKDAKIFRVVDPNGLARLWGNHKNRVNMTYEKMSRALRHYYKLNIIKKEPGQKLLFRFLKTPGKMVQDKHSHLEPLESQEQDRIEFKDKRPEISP
# How it was run: as §1
# ELF5 = target: T6, ELF5 (Homo sapiens, UniProt Q9UKW6-2 1-255)
# T6 sequence: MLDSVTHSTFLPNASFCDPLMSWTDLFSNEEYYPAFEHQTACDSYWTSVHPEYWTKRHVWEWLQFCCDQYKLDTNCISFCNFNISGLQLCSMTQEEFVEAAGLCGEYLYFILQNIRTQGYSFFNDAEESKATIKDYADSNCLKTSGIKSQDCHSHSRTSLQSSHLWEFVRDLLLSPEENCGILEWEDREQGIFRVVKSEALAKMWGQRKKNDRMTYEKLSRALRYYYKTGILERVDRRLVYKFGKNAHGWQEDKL
# How it was run: as §1
# ETV3 = target: T7, ETV3 (Homo sapiens, UniProt P41162-2 1-143)
# T7 sequence: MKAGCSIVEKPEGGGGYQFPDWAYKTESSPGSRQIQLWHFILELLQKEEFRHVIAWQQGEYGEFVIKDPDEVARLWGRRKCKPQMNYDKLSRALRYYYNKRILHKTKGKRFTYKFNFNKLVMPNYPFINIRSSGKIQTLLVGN
# How it was run: as §1
Sequence,binding signal (ERF),binding signal (ETV3L),binding signal (ETS2),binding signal (SPDEF),binding signal (ETV6),binding signal (ETV7),binding signal (ELF5),binding signal (ETV3)
TAGCGA,"1.19 fold enrichment (6-mer frequency, TF over GST control)","1.02 fold enrichment (6-mer frequency, TF over GST control)","1.01 fold enrichment (6-mer frequency, TF over GST control)","1.02 fold enrichment (6-mer frequency, TF over GST control)","1 fold enrichment (6-mer frequency, TF over GST control)",,,
GACTTT,"1.09 fold enrichment (6-mer frequency, TF over GST control)","1.13 fold enrichment (6-mer frequency, TF over GST control)","1.17 fold enrichment (6-mer frequency, TF over GST control)",,"1.14 fold enrichment (6-mer frequency, TF over GST control)","1.2 fold enrichment (6-mer frequency, TF over GST control)","1.13 fold enrichment (6-mer frequency, TF over GST control)","1.14 fold enrichment (6-mer frequency, TF over GST control)"
TGGTAG,"1.11 fold enrichment (6-mer frequency, TF over GST control)","1.02 fold enrichment (6-mer frequency, TF over GST control)","1.04 fold enrichment (6-mer frequency, TF over GST control)",,,"1.18 fold enrichment (6-mer frequency, TF over GST control)","1.1 fold enrichment (6-mer frequency, TF over GST control)","1.1 fold enrichment (6-mer frequency, TF over GST control)"
GATAAT,"1.11 fold enrichment (6-mer frequency, TF over GST control)","1.12 fold enrichment (6-mer frequency, TF over GST control)","1.18 fold enrichment (6-mer frequency, TF over GST control)",,"1.05 fold enrichment (6-mer frequency, TF over GST control)","1.12 fold enrichment (6-mer frequency, TF over GST control)","1.08 fold enrichment (6-mer frequency, TF over GST control)","1.15 fold enrichment (6-mer frequency, TF over GST control)"
TCAATG,"1.11 fold enrichment (6-mer frequency, TF over GST control)","1.05 fold enrichment (6-mer frequency, TF over GST control)","1.06 fold enrichment (6-mer frequency, TF over GST control)","1.12 fold enrichment (6-mer frequency, TF over GST control)","1.05 fold enrichment (6-mer frequency, TF over GST control)",,,"1.06 fold enrichment (6-mer frequency, TF over GST control)"
GCGCCT,"1.05 fold enrichment (6-mer frequency, TF over GST control)","1.07 fold enrichment (6-mer frequency, TF over GST control)","1.02 fold enrichment (6-mer frequency, TF over GST control)",,"1.12 fold enrichment (6-mer frequency, TF over GST control)","1.06 fold enrichment (6-mer frequency, TF over GST control)","1.04 fold enrichment (6-mer frequency, TF over GST control)","1.1 fold enrichment (6-mer frequency, TF over GST control)"
AATCGC,"1.01 fold enrichment (6-mer frequency, TF over GST control)","1.05 fold enrichment (6-mer frequency, TF over GST control)","1.17 fold enrichment (6-mer frequency, TF over GST control)",,"1.17 fold enrichment (6-mer frequency, TF over GST control)","1.07 fold enrichment (6-mer frequency, TF over GST control)","1.1 fold enrichment (6-mer frequency, TF over GST control)","1.08 fold enrichment (6-mer frequency, TF over GST control)"
AAGACT,"1.16 fold enrichment (6-mer frequency, TF over GST control)","1.04 fold enrichment (6-mer frequency, TF over GST control)","1.07 fold enrichment (6-mer frequency, TF over GST control)",,"1.13 fold enrichment (6-mer frequency, TF over GST control)","1.08 fold enrichment (6-mer frequency, TF over GST control)","1.15 fold enrichment (6-mer frequency, TF over GST control)","1.12 fold enrichment (6-mer frequency, TF over GST control)"
TTATCA,"1.14 fold enrichment (6-mer frequency, TF over GST control)","1.15 fold enrichment (6-mer frequency, TF over GST control)","1.04 fold enrichment (6-mer frequency, TF over GST control)",,"1 fold enrichment (6-mer frequency, TF over GST control)","1.03 fold enrichment (6-mer frequency, TF over GST control)","1.07 fold enrichment (6-mer frequency, TF over GST control)","1.09 fold enrichment (6-mer frequency, TF over GST control)"
GTTTGG,"1.11 fold enrichment (6-mer frequency, TF over GST control)","1.09 fold enrichment (6-mer frequency, TF over GST control)","1.07 fold enrichment (6-mer frequency, TF over GST control)",,,"1.12 fold enrichment (6-mer frequency, TF over GST control)","1.1 fold enrichment (6-mer frequency, TF over GST control)","1.1 fold enrichment (6-mer frequency, TF over GST control)"
AGGGCT,"1.1 fold enrichment (6-mer frequency, TF over GST control)","1.06 fold enrichment (6-mer frequency, TF over GST control)","1.02 fold enrichment (6-mer frequency, TF over GST control)",,"1.09 fold enrichment (6-mer frequency, TF over GST control)","1.12 fold enrichment (6-mer frequency, TF over GST control)","1.05 fold enrichment (6-mer frequency, TF over GST control)","1.06 fold enrichment (6-mer frequency, TF over GST control)"
